Test results reported in PubChem BioAssay (Tox21).
Several values for one entry are separate records, joined by “and”; a condition that tells them apart may be missing. Equal values may be shown once. Results filed as inconclusive are left out. More than one record can exist for a structure, and the calls need not agree. Activity calls are given as the source filed them. Unless noted, calls follow the shape of the dose curve; as a rule, active = well fitted curve in the direction sought with a large enough effect in the repeat runs; inconclusive = weak or mixed curves; inactive = no such curve, though single readings can be large; an effect the other way counts as inactive or inconclusive.

Key:
[1] = qHTS assay for small molecule agonists of the p53 signaling pathway (AID 651631; calls by dose curve; also: nearly all actives have a fitted effect of over 15% in size)
How it was run: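 Beta-lactamase reporter activity under p53 response elements was quantified in HCT-116 cells by FRET fluorescence, following 16 h incubation with test compounds at 37 °C and 2 h substrate development at room temperature.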

[2] = qHTS assay for small molecule agonists of the p53 signaling pathway - cell viability (AID 651633; calls by dose curve; also: nearly all actives have a fitted effect of over 30% in size; also: potency is read from the fitted curve at half-maximal effect)
How it was run: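 Viability counter-read: CellTiter-Glo luminescence (30 min, room temperature) in the same p53RE-bla plates. These plates had been exposed to compounds for 16 h at 37 C.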

[3] = qHTS assay for small molecules that induce genotoxicity in human embryonic kidney cells expressing luciferase-tagged ATAD5 - cell viability (AID 651634; calls by dose curve; also: nearly all actives have a fitted effect of over 25% in size)
How it was run: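 Viability read: CellTiter-Fluor fluorescence, 30 min at 37C. Cells: HEK293T, luciferase-tagged ATAD5. Exposure: 15.5 hr, 37C, 5% CO2, compound or DMSO vehicle.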

[4] = qHTS assay for small molecule disruptors of the mitochondrial membrane potential - cell viability (AID 720634; calls by dose curve; also: nearly all actives have a fitted effect of over 20% in size; also: potency is read from the fitted curve at half-maximal effect)
How it was run: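 HepG2, 1 hr compound, 37 C. ATP luminescence via CellTiter-Glo, 30 min RT, same well as m-MPI.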

[5] = qHTS assay to test for compound auto fluorescence at 590 nm (red) in HepG2 cells (AID 720674)
How it was run: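 Red autofluorescence (Ex/Em 540/590 nm, Rose Bengal sodium equivalents) was measured in HepG2 cells, 2,000 per well in MEM plus 10% FBS, plated overnight at 37 C. Readings were taken 1 hr after adding 23 nL compound or DMSO, at 37 C and 5% CO2.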

[6] = qHTS assay to test for compound auto fluorescence at 460 nm (blue) in HEK293 cells (AID 720678)
How it was run: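 Auto fluorescence in the blue band was quantified as triamterene equivalency. HEK293 cells were seeded at 2,000/well, dosed after a 4-5 hr attachment, and kept overnight at 37C before the 405/460 nm reading.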

[7] = qHTS assay to test for compound auto fluorescence at 590 nm (red) in HEK293 cells (AID 720679)
How it was run: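 Autofluorescence equivalency to Rose Bengal sodium, 540/590nm, in HEK293 cells exposed overnight to 23 nL compound per well.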

[8] = qHTS assay to test for compound auto fluorescence at 535 nm (green) in HEK293 cells (AID 720680)
[9] = qHTS assay to test for compound auto fluorescence at 460 nm (blue) in HEK293 cell free culture (AID 720681)
How it was run: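 Blue fluorescence (Ex 405/Em 460 nm, triamterene-equivalent) was read immediately after pin transfer of compound or DMSO into medium (DMEM, 10% FBS) without cells.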

[10] = qHTS assay to test for compound auto fluorescence at 535 nm (green) in HEK293 cell free culture (AID 720682)
How it was run: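 Each library compound, or DMSO control, is added by pintool to medium alone, comprising DMEM and 10% FBS. Emission at 535 nm following 485 nm excitation is quantified against fluorescein.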

[11] = qHTS assay to test for compound auto fluorescence at 590 nm (red) in HEK293 cell free culture (AID 720683)
How it was run: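 Red-channel autofluorescence of compounds in culture medium (DMEM, 10% FBS), no cells, measured at 540/590 nm. Rose Bengal sodium is the reference fluorophore for equivalence.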

[12] = qHTS assay to test for compound auto fluorescence at 590 nm (red) in HepG2 cell free culture (AID 720684)
How it was run: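 Plate contents were MEM with 10% FBS plus test compound or DMSO, no cells. Fluorescence was recorded with 540 nm excitation and 590 nm emission.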

[13] = qHTS assay to test for compound auto fluorescence at 460 nm (blue) in HepG2 cell free culture (AID 720685)
How it was run: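 Compound (23 nL) or DMSO pinned into cell-free MEM with 10% FBS; blue fluorescence read at 405/460 nm excitation/emission, expressed as auto-fluorescence equivalency to triamterene.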

[14] = qHTS assay to test for compound auto fluorescence at 535 nm (green) in HepG2 cell free culture (AID 720686)
[15] = qHTS assay to test for compound auto fluorescence at 460 nm (blue) in HepG2 cells (AID 720687)
How it was run: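 Blue-channel autofluorescence (Ex/Em 405/460 nm, triamterene-equivalent) was measured after 1 hr compound exposure at 37 C, 5% CO2. Cells were HepG2, plated overnight at 37 C in MEM plus 10% FBS.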

[16] = qHTS assay for small molecules that induce genotoxicity in human embryonic kidney cells expressing luciferase-tagged ATAD5 (AID 651632); also: nearly all actives have a fitted effect of over 15% in size; also: potency is read from the fitted curve at half-maximal effect
How it was run: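 Luminescent reporter readout, HEK293T ATAD5-luc line: 16 hr drug exposure (37C, 5% CO2) followed by Amplite, 30 min RT.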

[17] = qHTS assay for small molecule disruptors of the mitochondrial membrane potential (AID 720635); also: potency is read from the fitted curve at half-maximal effect
How it was run: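 Mitochondrial membrane potential tracked with Mito-MPS dye, red aggregates (ex 540/em 590 nm) against green monomers (ex 490/em 535 nm). Compound treatment 1 hr at 37C, dye 30 min in HepG2.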

[18] = qHTS assay to test for compound auto fluorescence at 535 nm (green) in HepG2 cells (AID 720675)
[19] = target: Glucocorticoid receptor (Homo sapiens) (UniProt P04150); assay: qHTS assay to identify small molecule agonists of the glucocorticoid receptor (GR) signaling pathway (AID 720691; active = well fitted activation curve with a large enough effect in the signal ratio in the repeat runs, not every such curve was filed as active; the % refers to the signal ratio)
Chain of Glucocorticoid receptor (Homo sapiens) (P04150 whole entry, looked up): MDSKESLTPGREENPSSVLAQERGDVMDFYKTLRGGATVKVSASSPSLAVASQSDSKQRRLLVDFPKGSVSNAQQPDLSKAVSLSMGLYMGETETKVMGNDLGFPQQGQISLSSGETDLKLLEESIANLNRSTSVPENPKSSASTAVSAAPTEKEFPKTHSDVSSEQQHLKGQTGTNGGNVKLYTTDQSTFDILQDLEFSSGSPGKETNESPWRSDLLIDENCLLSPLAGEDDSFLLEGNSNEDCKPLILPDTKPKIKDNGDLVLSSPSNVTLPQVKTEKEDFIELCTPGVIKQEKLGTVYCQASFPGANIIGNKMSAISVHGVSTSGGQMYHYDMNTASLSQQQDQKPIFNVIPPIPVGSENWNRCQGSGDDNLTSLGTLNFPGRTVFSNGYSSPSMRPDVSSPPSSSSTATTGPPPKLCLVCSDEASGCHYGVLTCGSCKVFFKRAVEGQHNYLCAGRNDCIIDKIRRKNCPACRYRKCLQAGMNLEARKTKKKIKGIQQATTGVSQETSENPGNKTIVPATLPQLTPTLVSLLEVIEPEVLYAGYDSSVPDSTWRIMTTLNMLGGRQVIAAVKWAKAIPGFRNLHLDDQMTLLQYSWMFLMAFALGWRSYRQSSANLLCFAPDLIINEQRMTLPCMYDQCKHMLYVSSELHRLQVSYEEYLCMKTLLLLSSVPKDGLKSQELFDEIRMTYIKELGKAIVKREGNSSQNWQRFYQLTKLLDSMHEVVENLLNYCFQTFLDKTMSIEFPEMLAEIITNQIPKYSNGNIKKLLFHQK
How it was run: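 qHTS in GR-bla HeLa cells: 4 h settling at 37 C/5% CO2, 18 h compound incubation at 37 C, 2 h LiveBLAzer B/G FRET substrate at room temperature, fluorescence intensity measured.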

[20] = target: Glucocorticoid receptor (Homo sapiens) (UniProt P04150); assay: qHTS assay to identify small molecule antagonists of the glucocorticoid receptor (GR) signaling pathway (AID 720692; active = well fitted inhibition curve with a large enough effect in the signal ratio in the repeat runs, not every such curve was filed as active; the % refers to the signal ratio)
How it was run: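 Inhibition of glucocorticoid signalling is measured in HeLa cells with a GRE-controlled beta-lactamase reporter; cells are co-treated with compound and 5 nM dexamethasone (final) for 18 h before FRET substrate readout.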

Measured: Potency

CCOP(=S)(OCC)OP(=S)(OCC)OCC
not listed: [16] | [17] | [18] | [19] | [20]
inactive: all other assays above

CC(C)=CC1C(C(=O)OCN2C(=O)C3=C(CCCC3)C2=O)C1(C)C (centres undefined)
active: [17] 29.8 µM and 54.5 µM
not listed: [1] | [4] | [20]
inactive: all other assays above

CC(C)(c1ccccc1)c1ccc(O)cc1
48.2 µM (active) and inactive: [4]
active: [17] 3.04 µM and 3.86 µM
not listed: [1] | [2] | [18] | [19] | [20]
inactive: all other assays above

O=[N+]([O-])/N=C1\NCCN1Cc1ccc(Cl)nc1
not listed: [1] | [19]
inactive: all other assays above

CCOP(=O)(O)OCC (tested in a mixture with another compound)
inactive and 60.6 µM (active): [2] | [4]
active: [17] 24.1 µM
not listed: [1] | [3] | [18] | [19] | [20]
inactive: all other assays above

CCC(=O)Nc1ccc(Cl)c(Cl)c1
active: [4] 54.5 µM | [17] 31.3 µM and 30.6 µM
not listed: [1] | [16] | [18] | [19] | [20]
inactive: all other assays above

ClC(Cl)=C(Cl)C(Cl)=C(Cl)Cl
not listed: [1]
inactive: all other assays above

CC1CC(=O)O1 (centres undefined)
not listed: [1] | [16] | [19] | [20]
inactive: all other assays above

Clc1ccccc1-c1nnc(-c2ccccc2Cl)nn1
active: [16] 30.4 µM
not listed: [1] | [2] | [4] | [17] | [18] | [19] | [20]
inactive: all other assays above

Cc1cc(Cl)ccc1N=CN(C)C
not listed: [1] | [18] | [19] | [20]
inactive: all other assays above

C=CC(Cl)CCl (centres undefined)
not listed: [1] | [4] | [17] | [19] | [20]
inactive: all other assays above

C[N+](C)(C)CC(=O)O
not listed: [1] | [17] | [19] | [20]
inactive: all other assays above

[Cl-].[Cl-].[Cl-].[Fe+3]
not listed: [1] | [2] | [4] | [16] | [17] | [18] | [19] | [20]
inactive: all other assays above

COP(=S)(OC)Oc1ccc(Sc2ccc(OP(=S)(OC)OC)cc2)cc1
active: [4] 61.1 µM | [17] 24.8 µM and 30.6 µM
not listed: [1] | [19] | [20]
inactive: all other assays above

CCCCCCCCCC(CC)c1ccc(S(=O)(=O)O)cc1 (centres undefined)
inactive and 68.6 µM (active): [4]
active: [17] 61.1 µM
not listed: [1] | [2] | [3] | [18] | [19] | [20]
inactive: all other assays above

CC(C)(O)C(=O)Nc1ccc([N+](=O)[O-])c(C(F)(F)F)c1
active: [17] 15.7 µM and 17.8 µM
not listed: [1] | [4] | [19] | [20]
inactive: all other assays above
